Data taken from PubChem BioAssay AID435005 (Broad Institute, 2010).
“And” between values parts separate entries of the source, which are not always exact repeats. Equal values may be shown once. About 2,400 (0.8%) of roughly 300,000 compounds were called active. The sample holds actives, similar compounds and a random draw of the others, so the mix is not that of the screen.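 How the source made its calls: active means Every replicate reaches about 75%, or at least half do and their mean reaches it too (limit read from the data); inconclusive means At least half of replicates reach the limit but their mean does not; inactive means Under half of replicates reach the limit.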 More than one record can exist for a structure, and the calls need not agree.

assay: INS-1E beta cell survival under cytokines – luminescence, primary screen (AID 435005); conditions: INS-1E cytokine-induced death, ATP luminescence, 48 h; stronger effect = higher value; percent of positive-control rescue, neutral wells zero; concentration not given here;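 further: 0% = cytokine-treated negative control wells and 100% = positive control rescue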

Compound | protection from apoptosis
OCCNc1nc(Nc2ccc(Cl)c(Cl)c2)nc2ccccc12 | 89.8% (active)
CN(CC(=O)NCC(c1ccccc1)N1CCCC1)S(=O)(=O)c1ccc(Cl)cc1 (centres undefined) | -2.83% (inactive)
CCn1c(=N)n(CC(=O)c2cccc(OC)c2)c2ccccc21 | -5.87% (inactive)
COc1cccc2c(N/N=C/c3ccco3)cc(C)nc12 | 0.451% (inactive)
CCCCCCc1ccc(O)cc1O | -5.91% (inactive)
Cc1ccc(C(=O)NCCNC(=O)c2cnccn2)cc1 | -7.48% (inactive)
Oc1ccc(/C=N/NC2=NCCCCC2)c(O)c1 | -2.33% (inactive)
CN(CC(=O)Nc1ccc(OC(F)F)cc1)S(=O)(=O)/C=C/c1ccccc1 | -0.758% (inactive)
CCOc1ccc(-n2c(O)c(/C=N/Nc3nc(C)cc(C)n3)c3ccccc3c2=O)cc1 | 83.2% (active)
CC(=O)Nc1ccc(S(=O)(=O)Nc2ccc(N3CCOCC3)c(F)c2)cc1 | 2.71% (inactive)
CCCCCCSc1ccc(-c2nc3ccc(Cl)cn3c2NCc2ccccc2)cc1 | -14.3% (inactive)
CC(=O)C[C@H](O)CC(=O)[C@@H]1OC(=O)[C@@H](C)C/C=C\Cc2ccccc21 | -6.43% (inactive)
Clc1ccc(CN2CCN(/N=C/c3cccnc3)CC2)cc1 | -0.218% (inactive)
CN1CCN(c2nc3c(c(=O)[nH]c(=O)n3C)n2Cc2cccc3ccccc23)CC1 | 2.14% (inactive)
CCCc1ccc(-c2csc(NC(=O)Cc3cccs3)n2)cc1 | 6.06% (inactive)
CC(=O)Nc1ccc(Nc2c3ccccc3nc3ccccc23)cc1 | 88.6% (active)
CC1Cc2ccccc2N1C(=O)CSc1nc2ccccc2o1 (centres undefined) | 104% (active)
Cc1ccc(-n2ncc3c2CCCC3NC(=O)c2cnccn2)cc1C (centres undefined) | 2.44% (inactive)
CCCCCCSc1ccc([C@@H]2[C@H]3C(=O)N(CC)C(=O)[C@H]3[C@]3(C(=O)OC)CCCCN23)cc1 | 2.19% (inactive)
CN(c1ccccc1)S(=O)(=O)c1cccc(NC(=O)Cc2ccc(Cl)cc2)c1 | 14.2% (inactive)
COc1cc(CC(=O)Nc2nc(-c3ccc(F)c(F)c3)cs2)cc(OC)c1OC | 92.9% (active)
COc1cccc(CC(=O)Nc2nc(-c3ccc(OC)c(OC)c3)cs2)c1 | -4.99% (inactive)
CNS(=O)(=O)c1ccc(C(=O)NCC(=O)NCCc2ccc3c(c2)OCCO3)cc1 | -2.22% (inactive)

Compound | protection from apoptosis
Nc1ccc(Nc2ccccc2)cc1 | 78% (active)
Fc1cc(F)c2nc(Nc3nc4c(F)cccc4s3)sc2c1 | 103% (active)
O=C(NCc1ccc2c(c1)OCO2)c1cc([N+](=O)[O-])ccc1N1CCOCC1 | 12.9% (inactive)
CC(Sc1nnc(C2CC2)n1C1CC1)C(=O)Nc1ccc(C(N)=O)cc1 (centres undefined) | -0.98% (inactive)
NNC(=O)c1nnn(-c2nonc2N)c1CN1CCCC1 | 0.21% (inactive)
O=C(CN1CCc2ccccc2C1)Nc1cccc(S(=O)(=O)N2CCOCC2)c1 | 0.0837% (inactive)
COc1ccccc1NC(=O)COC(=O)CNC(=O)C1CCCCC1 | -4.98% (inactive)
COc1cccc(NC(=O)COC(=O)c2ccc3ccccc3n2)c1 | -5.49% (inactive)
CC1O[C@@H](OC2C(O)C(C)O[C@H](OC(=O)[C@]34CCC(C)(C)C[C@H]3C3=CCC5[C@@]6(C)CC(O)C(O[C@@H]7OC(CO)C(O)[C@@H](O)[C@@H]7O)[C@@](C)(C(=O)O)C6CC[C@@]5(C)[C@]3(CO)CC4)C2O[C@H]2OC(C)[C@@H](O[C@@H]3OCC(O[C@@H]4OC(CO)C(O)[C@H](O)C4O)[C@@H](O)[C@@H]3O)[C@H](O)C2O)C(O)C(O)C1O (some centres undefined) | -2.17% (inactive)
O=C(Cc1ccccc1)Nc1ccc(NC(=O)c2cccnc2)cc1 | -0.0371% (inactive)
O=c1c([N+](=O)[O-])cc(C(F)(F)F)cn1Cc1cccc(Cl)c1 | -7.45% (inactive)
Cc1ccc2c(c1)NC(=O)[C@@]1(C)[C@@H](c3ccccc3)[C@H]3COc4ccc(Cl)cc4[C@@H]3N1C2=O | -5.63% (inactive)
Cc1ccc(C(=O)Nc2ccn(C)n2)cc1 | -7% (inactive)
Cc1ccc(C)c(S(=O)(=O)N2CCN(c3ncnc4sccc34)CC2)c1 | 112% (active)
Cn1cncc1C#Cc1c(-c2ccsc2)sc2ccccc12 | -6.24% (inactive)
COc1cc(/C=N/Nc2nc3ccccc3s2)ccc1O | -9.44% (inactive)
COc1ccc(C)cc1NC(=O)c1cc(-c2ccccc2)nc2c1cnn2C(C)C | 15.6% (inactive)
COc1cc(NC(=O)COC(=O)c2cc(S(=O)(=O)N3CCOCC3)ccc2F)cc(OC)c1 | -2.85% (inactive)
Cc1ccc(N2C(=O)N3[C@@H]4c5ccccc5OC[C@@H]4[C@@H](c4ccccc4)[C@@]3(C)C2=O)cc1 | -1.96% (inactive)
O=C(Cn1cnc2c(OCc3ccccc3)ncnc21)NCc1nc2ccccc2[nH]1 | -9.45% (inactive)
N#Cc1ccc(Oc2cc(C(F)(F)F)nc(-c3ccccn3)n2)cc1 | -3.82% (inactive)
O=S(=O)(O)Oc1c[nH]c2ccccc12 | 95.8% (active)
CSc1ccc(NC(=O)/C=C/C(=O)O)cc1 | -4.41% (inactive)

Compound | protection from apoptosis
O=C(NCCc1c[nH]c2ccccc12)C1CCN(Cc2ccc(Br)cc2)CC1 | -12.4% (inactive)
O=C(N/N=C/c1ccccc1O)/C(=C/c1ccccc1)CCO | 85.8% (active)
O=C1C=C(c2cc(C(F)(F)F)cc(C(F)(F)F)c2)C[C@@H](c2ccc3c(c2)OCO3)C1 | 7.25% (inactive)
CC(=O)c1c(C)oc2ccc(NS(=O)(=O)c3ccc(C(=O)O)cc3)cc12 | -1.56% (inactive)
CCN(CC)c1ccc(/C=N/NC(=O)c2cnccn2)c(O)c1 | 101% (active)
COc1ccc(-c2nn(-c3ccccc3)cc2/C=N/Nc2ccccn2)cc1OC | 59.9% (inactive)
O=C(Nc1cn(-c2ccccc2)nc1-c1ccccc1)c1ccccc1 | 2.47% (inactive)
COC(=O)c1c(NC(=O)COc2ccc(Cl)cc2Cl)sc2c1CC(C)(C)NC2(C)C | 114% (active)
Fc1ccc(/C=N/Nc2nc(-c3cccnc3)nc3ccccc23)cc1 | 12.4% (inactive)
CCc1ccc(-n2c(SCc3cc(=O)n4cc(Br)ccc4n3)nc3[nH]ncc3c2=O)cc1 | 16.3% (inactive)
COc1cccc(OCCCN2CCCCCC2)c1 | -3.45% (inactive)
O=C(CNC(=O)c1ccccc1F)OCC(=O)c1c[nH]c2ccccc12 | -14.7% (inactive)
Nc1nonc1-n1nnc(C(=O)N/N=C/c2cc(Br)ccc2O)c1CSC1=NCCS1 | 86.6% (active)
COc1ccc(NC(=O)CN(C)CC(=O)Nc2cccc(C(F)(F)F)c2)cc1 | -3.94% (inactive)
CCCN(CC(=O)Nc1ccccc1C)C(=O)c1ccc2[nH]c3c(c2c1)CC(C)CC3 (centres undefined) | 8.11% (inactive)
Cc1ccc(C2CC(c3cccc(Br)c3)n3nc(N)nc3N2)cc1 (centres undefined) | 91.3% (active)
Cc1ccc(/C=C/C(=O)Nc2ccc([N+](=O)[O-])c(NC(=O)/C=C/c3ccc(C)o3)c2)o1 | 2.69% (inactive)
COc1cccc(/C=N/Nc2ccc(Cl)nn2)c1 | 0.496% (inactive)
O=C(COC(=O)Cc1ccc([N+](=O)[O-])cc1)NC1CCCCCC1 | -5.89% (inactive)
COc1ccccc1-c1oc2ccccc2c1C#CCCCCO | -5.68% (inactive)
CCC(CO)Oc1cc(NCc2ccccc2)c2ncn(C3CCCC3)c2c1 (centres undefined) | -4.59% (inactive)
CCn1c(=O)c([N+](=O)[O-])c(NCc2ccc3c(c2)OCO3)c2ccccc21 | 1.81% (inactive)
c1ccc(CN2CCC(N=C3NN=C(c4ccc5c(c4)OCCO5)CS3)CC2)cc1 | -0.528% (inactive)

Compound | protection from apoptosis
COc1ccc(Nc2ccc([N+](=O)[O-])cn2)cn1 | -4.41% (inactive)
CCOCCCNc1nc(-c2ccccc2)nc2ccccc12 | 4.15% (inactive)
CC(C)(C)OC(=O)C[C@@H]1C/C=C\C[C@@H](CC(=O)N[C@H](CO)Cc2ccccc2)C(=O)NC[C@@H](c2ccccc2)OC1=O | 6.98% (inactive)
COC(=O)c1sc(-c2ccc(C(C)(C)C)cc2)cc1NC(=O)/C=C/C(=O)O | 99.2% (active)
COc1ccc(N2CCN(C(C)=C3C(=O)c4ccccc4C3=O)CC2)cc1 | -2.02% (inactive)
Cc1cc(C)nc(N/N=C/c2ccncc2)n1 | -0.736% (inactive)
CC(C)(C)c1cc(C(=O)N/N=C/c2ccc([N+](=O)[O-])s2)n[nH]1 | 111% (active)
CCOc1ccc(-n2c(O)c(/C=N/c3ccnn3Cc3ccncc3)c3ccccc3c2=O)cc1 | -6.16% (inactive)
COc1cccc(CNCCc2c[nH]c3ccccc23)c1OCc1ccccc1F | 82.8% (active)
CCNC(=S)N1CCN(S(=O)(=O)c2ccc(Cl)s2)CC1 | -2.64% (inactive)
Cc1ccc(C(=O)C[n+]2cc(-c3ccccc3)n3c2CCCCC3)cc1 | 80.4% (active) and 69.5% (inactive)
COc1ccc(/C=N/Nc2cc(N3CCOCC3)nc(C)n2)c(OC)c1 | -0.288% (inactive)
N/C(=N\OC(=O)Nc1ccc(Cl)c(Cl)c1)c1ncc(C(F)(F)F)cc1Cl | -13.2% (inactive)
Cc1cc(S(=O)(=O)NC2CCCCC2)ccc1OCC(=O)NCc1cccnc1 | 6.11% (inactive)
Oc1ccc(/C=N/Nc2nc(-c3ccccc3F)nc3ccccc23)c(O)c1 | 91.3% (active)
CCOC(=O)c1ccc(NC(=O)Cn2nnc(-c3ccc(C)cc3)n2)cc1 | 3.31% (inactive)
CC(NC(=O)COC(=O)Cn1cc(C(F)(F)F)ccc1=O)c1ccccc1 (centres undefined) | 1.74% (inactive)
CCC(CO)Oc1cc(NC(=O)c2cccc3ccccc23)c2ncn(C(C)C)c2c1 (centres undefined) | 4.17% (inactive)
Cc1c(C(=O)Nc2cccc(S(=O)(=O)N3CCOCC3)c2)oc2ccccc12 | -9.31% (inactive)
C/C(=N\NC(=O)c1ccccc1C)c1ccc(N2CCOCC2)cc1 | -16.8% (inactive)
